For some assays here: Results with a measured potency or affinity are listed apart. Calls of active or inactive are those of the source.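 The calls were made as follows, unless noted: active = calcium signal cut by more than 3 SD below the full-agonist control yet still positive, in both repeats and the earlier primary screen; inactive = the rest.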
Legend:
[1] = system: TRPC4 beta (transient receptor potential cation channel C4), mouse; assay: activators of mouse TRPC4 channel, confirmation, cell-based, Fluo4 calcium, HEK293 TRPC4beta/mu-opioid, duplicates, 10 µM (AID 2426;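 active = fluorescence ratio normalized to control raised more than 50% in primary screen plus both repeat runs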); conditions: Fluo4 calcium fluorescence, at 10 µM; active compounds read high
[2] = system: transient receptor potential cation channel C4 beta (TRPC4), mouse; assay: activators of mouse TRPC4 channel, confirmation, cell-based, second round, Fluo4, HEK293 TRPC4beta/mu-opioid, 1 µM (AID 2461;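 active = primary screen active and over 50% activation in each of two duplicate runs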); conditions: Fluo4 calcium fluorescence, at 1 µM; active compounds read high
[3] = system: TRPC4 (transient receptor potential cation channel C4 beta), mouse; assay: positive allosteric modulators of mouse TRPC4, confirmation, cell-based, second round, Fluo-4, HEK293 TRPC4beta/mu-opioid, 1 µM (AID 2554;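 active = primary screen hit whose fluorescence ratio, in both repeats, exceeds the weak agonist control mean by 3 SD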); conditions: DAMGO EC20, Fluo-4 calcium flux, at 1 µM; active compounds read high
[4] = system: TRPC4 beta (transient receptor potential cation channel C4), mouse; assay: positive allosteric modulators of mouse TRPC4, confirmation, cell-based, Fluo-4, HEK293 TRPC4beta/mu-opioid (AID 2555;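 active = primary screen hit whose calcium fluorescence ratio, in both repeats, exceeds the weak agonist control mean by 3 SD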); conditions: DAMGO EC20, Fluo-4 calcium flux, at 10 µM; active compounds read high
[5] = target: Short transient receptor potential channel 4 (Mus musculus) (UniProt Q9QUQ5); assay: inhibitors of mouse TRPC4 channel, confirmation, cell-based, Fluo4, HEK293 TRPC4beta/mu-opioid (AID 2636); conditions: DAMGO, Fluo4 calcium flux, at 10 µM; active compounds read high
[6] = target: Short transient receptor potential channel 4 (Mus musculus) (UniProt Q9QUQ5); assay: inhibitors of mouse TRPC4 channel, confirmation, cell-based, second round, Fluo4, HEK293 TRPC4beta/mu-opioid, 1 µM (AID 2637;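 active = calcium signal ratio cut to more than 3 SD under the fully stimulated control mean yet still positive, in both repeats and the primary screen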;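 as to inhibition: percent of integrated ratio relative to wells lacking test compound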); conditions: Fluo4 calcium flux, DAMGO, at 1 µM; active compounds read high
[7] = target: Short transient receptor potential channel 4 (Mus musculus) (UniProt Q9QUQ5); assay: mouse TRPC4 channel activators, dose response, cell-based, HEK293 TRPC4/mu-opioid, Fluo-4 calcium (AID 434937;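 active = primary screen activator hit with a dose response curve and TRPC4 channel activation at any tested dose; inactive = no activation, no dose response, or not a primary hit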)
[8] = target: Short transient receptor potential channel 4 (Mus musculus) (UniProt Q9QUQ5); assay: TRPC4 positive allosteric modulators, dose response, cell-based, HEK293 TRPC4/mu-opioid, Fluo-4 calcium, EC20 DAMGO (AID 434941;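 active = earlier screen potentiator hit that boosts the TRPC4 ion channel at some dose, with a dose response; inactive = no potentiation, no dose response, or not a prior hit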;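 also: calcium entry triggered by an EC20 dose of DAMGO at the co-expressed mu-opioid receptor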)
[9] = target: Short transient receptor potential channel 6 (Mus musculus) (UniProt Q61143); assay: inhibition of mouse TRPC6 channel, confirmation, selectivity assay for TRPC4 inhibitor project, cell-based, HEK293, membrane potential dye, duplicate (AID 434948;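 active = active in primary screen and both duplicates, each dropping signal beyond three positive-control SD with fluorescence still positive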); conditions: HEK293 TRPC6, membrane potential dye fluorescence, at 10 µM, stimulated with maximal-effect acetylcholine; active compounds read high
[10] = target: Short transient receptor potential channel 6 (Mus musculus) (UniProt Q61143); assay: activation of mouse TRPC6 channel, confirmation, selectivity assay for TRPC4 activator project, cell-based, HEK293, membrane potential dye, duplicate (AID 434950;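 active = membrane potential signal rise above negative control mean plus 3 SD in both duplicates, also active in the earlier TRPC4 screen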); conditions: HEK293 TRPC6, membrane potential fluorescence, at 10 µM; active compounds read high
[11] = target: Short transient receptor potential channel 6 (Mus musculus) (UniProt Q61143); assay: TRPC6 potentiation by TRPC4 potentiator hits, confirmation, selectivity assay for TRPC4 potentiator project, HEK293 cells, membrane potential dye, duplicate (AID 434952;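 active = compound raising the membrane signal above positive-control mean plus 3 SD in both repeats, and a primary screen hit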); conditions: HEK293 TRPC6, membrane potential dye fluorescence, at 10 µM, maximal acetylcholine added after compound; active compounds read high
[12] = target: Short transient receptor potential channel 4 (Mus musculus) (UniProt Q9QUQ5); assay: calcium flux activators in TRPC4/5HT1a cells, counter-screen for TRPC4 activator project, cell-based, second counter screen, HEK293 TRPC4/5HT1a, Fluo-4 (AID 434977;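 active = calcium signal rise above buffer-control mean plus 5 SD in both duplicates, and also a hit in the primary screen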); conditions: Fluo-4 calcium flux, at 10 µM; active compounds read high
[13] = calcium flux inhibitors in TRPC4/5HT1a cells, confirmation, counter-screen for TRPC4 inhibitor project, cell-based, second counter screen, HEK293 TRPC4/5HT1a, Fluo-4 (AID 434978;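 active = primary screen active whose calcium signal fell more than 3 SD beyond the full-serotonin control mean in both duplicate plates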;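 as to outcome: serotonin given first at submaximal then at maximal dose after compound preincubation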); conditions: Fluo-4 calcium flux, at 10 µM, serotonin added to trigger calcium flux; active compounds read high
[14] = system: TRPC4 (mouse), co-expressed with 5HT1a in HEK293; assay: calcium flux potentiators in TRPC4/5HT1a cells, confirmation, counter-screen for TRPC4 potentiator project, cell-based, second counter screen, HEK293 TRPC4/5HT1a, Fluo-4 (AID 434979;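 active = signal rise over 3 SD above mean of control wells given weak agonist, in both repeats and first screen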); conditions: Fluo-4 calcium flux, at 10 µM, serotonin added at its EC20 dose; active compounds read high
[15] = calcium flux activation in mu-opioid HEK293 cells, confirmation, counter-screen for TRPC4 activator project, cell-based, HEK293 mu-opioid receptor line (AID 449723;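 active = hit in primary screen, with calcium signal over 5 SD above buffer well mean in both duplicates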;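 also: counter screen cells carry the mu-opioid receptor alone and lack TRPC4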); conditions: Fluo-4 calcium fluorescence, at 10 µM; active compounds read high
[16] = calcium flux enhancement in mu-opioid HEK293 cells, confirmation, counter-screen for TRPC4 allosteric potentiator project, cell-based, HEK293 mu-opioid receptor line (AID 449724;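 active = calcium signal rise more than 3 SD above the low-dose agonist control mean, in both duplicate plates and the primary screen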); conditions: Fluo-4 calcium flux, at 10 µM, compound added before EC20 DAMGO stimulus; active compounds read high

Sequence of Short transient receptor potential channel 6 (Mus musculus) (Q61143 whole entry, looked up): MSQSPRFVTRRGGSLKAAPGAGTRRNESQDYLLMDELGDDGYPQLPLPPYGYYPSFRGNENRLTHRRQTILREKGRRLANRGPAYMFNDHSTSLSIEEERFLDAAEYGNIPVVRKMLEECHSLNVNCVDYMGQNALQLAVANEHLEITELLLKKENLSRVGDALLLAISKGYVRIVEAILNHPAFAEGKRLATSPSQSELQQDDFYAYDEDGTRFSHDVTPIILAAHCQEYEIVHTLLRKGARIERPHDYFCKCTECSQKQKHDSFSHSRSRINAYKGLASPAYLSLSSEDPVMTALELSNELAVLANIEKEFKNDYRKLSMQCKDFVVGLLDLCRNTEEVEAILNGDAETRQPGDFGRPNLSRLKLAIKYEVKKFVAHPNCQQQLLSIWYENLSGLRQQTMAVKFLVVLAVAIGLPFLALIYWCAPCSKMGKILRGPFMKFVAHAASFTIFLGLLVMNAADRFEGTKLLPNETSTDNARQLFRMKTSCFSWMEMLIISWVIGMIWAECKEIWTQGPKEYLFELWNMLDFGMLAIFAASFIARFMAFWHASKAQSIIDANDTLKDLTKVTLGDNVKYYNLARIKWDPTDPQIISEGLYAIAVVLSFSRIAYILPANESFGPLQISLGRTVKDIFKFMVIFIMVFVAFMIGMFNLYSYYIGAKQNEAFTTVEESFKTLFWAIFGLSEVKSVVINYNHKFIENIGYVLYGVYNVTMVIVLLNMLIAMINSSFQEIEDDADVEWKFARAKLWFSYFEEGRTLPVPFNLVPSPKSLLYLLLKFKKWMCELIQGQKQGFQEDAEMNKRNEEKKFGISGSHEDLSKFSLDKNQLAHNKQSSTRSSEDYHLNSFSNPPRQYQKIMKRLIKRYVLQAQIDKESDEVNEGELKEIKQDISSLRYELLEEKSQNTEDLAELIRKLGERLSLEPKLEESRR
Sequence of Short transient receptor potential channel 4 (Mus musculus) (Q9QUQ5 whole entry, looked up): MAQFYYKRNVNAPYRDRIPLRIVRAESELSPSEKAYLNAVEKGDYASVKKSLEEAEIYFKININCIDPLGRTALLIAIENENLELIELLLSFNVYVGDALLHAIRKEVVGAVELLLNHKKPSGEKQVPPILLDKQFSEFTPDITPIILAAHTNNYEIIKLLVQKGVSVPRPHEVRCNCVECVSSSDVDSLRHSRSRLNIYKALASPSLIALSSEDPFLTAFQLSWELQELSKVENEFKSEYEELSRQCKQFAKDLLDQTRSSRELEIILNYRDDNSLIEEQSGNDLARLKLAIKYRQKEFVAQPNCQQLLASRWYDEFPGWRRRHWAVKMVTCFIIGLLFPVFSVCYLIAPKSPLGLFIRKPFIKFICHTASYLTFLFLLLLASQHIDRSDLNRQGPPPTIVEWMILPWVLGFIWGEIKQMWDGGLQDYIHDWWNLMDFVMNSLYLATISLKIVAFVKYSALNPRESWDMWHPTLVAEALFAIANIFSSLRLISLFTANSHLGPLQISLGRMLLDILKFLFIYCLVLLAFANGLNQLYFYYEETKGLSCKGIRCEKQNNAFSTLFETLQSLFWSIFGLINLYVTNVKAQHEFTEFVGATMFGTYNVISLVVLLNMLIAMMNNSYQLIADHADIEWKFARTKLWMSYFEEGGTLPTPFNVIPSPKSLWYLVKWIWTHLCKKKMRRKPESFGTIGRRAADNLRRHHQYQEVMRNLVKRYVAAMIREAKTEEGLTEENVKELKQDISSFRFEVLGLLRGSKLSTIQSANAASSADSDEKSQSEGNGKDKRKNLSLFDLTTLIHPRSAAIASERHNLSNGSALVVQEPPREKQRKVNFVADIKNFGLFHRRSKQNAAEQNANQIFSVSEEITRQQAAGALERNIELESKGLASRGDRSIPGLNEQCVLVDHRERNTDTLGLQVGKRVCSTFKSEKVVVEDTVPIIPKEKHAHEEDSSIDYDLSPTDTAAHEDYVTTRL

SMILES	outcome [1]	outcome [2]	outcome [3]	outcome [4]	inhibition [5]	inhibition [6]	outcome [7]	outcome [8]	outcome [9]	outcome [10]	outcome [11]	outcome [12]	outcome [13]	outcome [14]	outcome [15]	outcome [16]	outcome [6]	inhibition [13]	inhibition [9]
CN1CCN(c2ccc(NC(=O)c3ccc(Br)o3)cc2)CC1	inactive	inactive	inactive	inactive	91% (active)	46% (active)	inactive	inactive	inactive	inactive	inactive	inactive	inactive	inactive	inactive	inactive	–	–	–
Cc1cccc(C(=O)Nc2sc(-c3ccccc3)cc2C(=O)O)c1	inactive	inactive	inactive	inactive	98% (active)	–	inactive	inactive	inactive	inactive	inactive	inactive	–	inactive	inactive	inactive	inactive	19.4% (active)	–
CCOC(=O)C1CCN(C2CCN(C(=O)c3oc4c(C)c(C)ccc4c3C)CC2)CC1	inactive	inactive	inactive	inactive	95% (active)	–	inactive	inactive	inactive	inactive	inactive	inactive	inactive	inactive	inactive	inactive	inactive	–	–
CCOc1cc(CNC2CCCC2)cc(Cl)c1OCc1ccccc1	inactive	inactive	inactive	inactive	76% (active)	–	inactive	inactive	inactive	inactive	inactive	inactive	–	inactive	inactive	inactive	inactive	33% (active)	–
CCCn1c(=N)n(CC(=O)C(C)(C)C)c2ccccc21	inactive	inactive	inactive	inactive	92% (active)	–	inactive	inactive	inactive	inactive	inactive	inactive	–	inactive	inactive	inactive	inactive	42.4% (active)	–
COC(=O)C1=C(C)N(Cc2ccccc2)C(=S)N[C@H]1c1ccccc1	inactive	inactive	inactive	inactive	73% (active)	–	inactive	inactive	inactive	inactive	inactive	inactive	–	inactive	inactive	inactive	inactive	25.6% (active)	–
Cc1cccc(-n2ccnc2CN2CCC(CO)(Cc3ccccc3)CC2)c1	inactive	inactive	inactive	inactive	70% (active)	–	inactive	inactive	inactive	inactive	inactive	inactive	inactive	inactive	inactive	inactive	inactive	–	–
CNCc1c(OCc2ccccc2)ccc2ccccc12	inactive	inactive	inactive	inactive	92% (active)	–	inactive	inactive	–	inactive	inactive	inactive	–	inactive	inactive	inactive	inactive	34.9% (active)	46% (active)
CNC(=O)COc1ccc2oc3c(c2c1)CCCC3	inactive	inactive	inactive	inactive	74% (active)	49% (active)	inactive	inactive	inactive	inactive	inactive	inactive	–	inactive	inactive	inactive	–	31.4% (active)	–
CN(C)CCN1C(=O)C2C(C(=O)Nc3cc(Cl)cc(Cl)c3)C3C=CC2(O3)C1C(=O)NC1CCCCC1 (centres undefined)	inactive	inactive	inactive	inactive	71% (active)	–	inactive	inactive	inactive	inactive	inactive	inactive	inactive	inactive	inactive	inactive	inactive	–	–
CCOC(=O)c1cc(C#N)c(N2CCCCC2)nc1-c1ccccc1	inactive	inactive	inactive	inactive	93% (active)	–	inactive	inactive	inactive	inactive	inactive	inactive	inactive	inactive	inactive	inactive	inactive	–	–
Cc1ccc2cc(CN(CCN3CCOCC3)C(=O)NCc3ccccc3)c(=O)[nH]c2c1C	inactive	inactive	inactive	inactive	80% (active)	42% (active)	inactive	inactive	inactive	inactive	inactive	inactive	–	inactive	inactive	inactive	–	34% (active)	–
COc1cccc(C2=NN(C(=O)c3ccco3)C(c3ccco3)C2)c1 (centres undefined)	inactive	inactive	inactive	inactive	71% (active)	–	inactive	inactive	inactive	inactive	inactive	inactive	–	inactive	inactive	inactive	inactive	20.6% (active)	–
CCOC(=O)C1(CC2CC2)CCN(Cc2cc(Cl)c(O)c(OC)c2)CC1	inactive	inactive	inactive	inactive	71% (active)	–	inactive	inactive	inactive	inactive	inactive	inactive	inactive	inactive	inactive	inactive	inactive	–	–

Source: PubChem BioAssay
